Assay results from PubChem BioAssay.
“And” between values parts separate entries of the source, which are not always exact repeats. Identical values can stand only once. The source made the active and inactive calls. Unless noted, no stated cut-off is given here; in the data, active means inhibition above about 80%; inactive means the rest.

How the values were obtained:
[1] = LFS_MB_P medulloblastoma growth inhibition, cell-based, chromothripsis tumors, cisplatin or BGB combos (AID 1671449); settings: LFS_MB_P medulloblastoma cells;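 further: cells exposed for 96 hours; 0% = vehicle DMSO and 100% = killing by high DMSO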
[2] = HDN33 neuroblastoma growth inhibition, cell-based, chromothripsis tumors, cisplatin or BGB combos (AID 1671450); settings: HDN33 neuroblastoma cells, stronger effect = higher value;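 further: cells exposed to compound for four days; 0% = vehicle DMSO and 100% = cell killing by high DMSO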
[3] = ICB984 medulloblastoma cell growth inhibition, synergistic combos for chromothripsis tumors, cisplatin or BGB combos (AID 1671451; call rule not given here;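 further: cells exposed for 96 hours before readout; 0% = vehicle DMSO and 100% = killing by high DMSO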); settings: ICB984 medulloblastoma cells, drug combinations, stronger effect = higher value
[4] = LFS_MB_1R medulloblastoma cell growth inhibition, synergistic combos for chromothripsis tumors, cisplatin or BGB combos (AID 1671452); settings: LFS_MB_1R medulloblastoma cells, stronger effect = higher value;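 further: cells exposed for 96 hours before readout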
[5] = HTB85 osteosarcoma cell growth inhibition, synergistic combos for chromothripsis tumors, BGB or cisplatin IC20 combos (AID 1671453); settings: HTB85 osteosarcoma cells, drug combinations, stronger effect = higher value;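 further: cells exposed for 96 hours before readout; 0% = vehicle DMSO and 100% = high DMSO killing control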
[6] = CRL2098 osteosarcoma cell growth inhibition, synergistic combos for chromothripsis tumors, BGB or cisplatin IC20 combos (AID 1671454); settings: CRL2098 osteosarcoma cells, drug combinations, stronger effect = higher value;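 further: cells exposed for 96 h before readout; 0% = vehicle DMSO and 100% = killing by high DMSO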
[7] = HD-MB03 medulloblastoma cell growth inhibition, synergistic combos for chromothripsis tumors, BGB or cisplatin IC20 combos (AID 1671455; in the data active means inhibition above about 83%;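 further: 0% = vehicle DMSO and 100% = high DMSO as cytotoxic control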); settings: HD-MB03 medulloblastoma cells, stronger effect = higher value
[8] = UWB1.289 ovarian carcinoma cell growth inhibition, synergistic combos for chromothripsis tumors, BGB or cisplatin combos (AID 1671456); settings: UWB1.289 ovarian carcinoma cells, stronger effect = higher value;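 further: cells exposed to compound for four days; 0% = vehicle DMSO and 100% = killing by high DMSO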
[9] = LFS_MB_2R medulloblastoma cell growth inhibition, synergistic combos for chromothripsis tumors, cisplatin combos (AID 1671457); settings: LFS_MB_2R medulloblastoma cells, stronger effect = higher value;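 further: cells exposed to compound for four days before readout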
[10] = MDA-MB-436 breast carcinoma cell growth inhibition, synergistic combos for chromothripsis tumors, BGB or cisplatin combos (AID 1671458; call rule not given here;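 further: cells exposed for 96 hours; 0% = vehicle DMSO and 100% = killing by high DMSO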); settings: MDA-MB-436 breast carcinoma growth inhibition, drug combinations, stronger effect = higher value
[11] = UWB1.289_BRCA1 ovarian cancer growth, cell-based, BGB or cisplatin combinations (AID 1671459); settings: UWB1.289 BRCA1 ovarian carcinoma, drug combinations, stronger effect = higher value
[12] = human astrocyte viability loss, single and combined drugs, cytotoxicity control for chromothriptic childhood tumor combination screen, cell-based, BGB or cisplatin IC20 combos (AID 1671460); settings: Human astrocytes, drug combinations, stronger effect = higher value;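 further: cells exposed to compounds for 96 hours before viability readout; 0% = vehicle and 100% = killing control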
[13] = growth inhibition of BT084 medulloblastoma cells, cell-based, ICGC_MB145, cisplatin and BGB IC40 combos (AID 1671461); settings: drug combinations, stronger effect = higher value;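 further: cells exposed to drugs for 96 hours; 0% = vehicle DMSO and 100% = high DMSO full killing control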
[14] = growth inhibition of RCMB18 medulloblastoma cells, cell-based, cisplatin and BGB IC40 combos (AID 1671462); settings: stronger effect = higher value;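 further: cells exposed to compound for four days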
[15] = growth inhibition of CRL1545 osteosarcoma cells, cell-based, cisplatin and BGB IC20 combos (AID 1671464); settings: stronger effect = higher value;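 further: cells exposed to compound for 96 hours before readout; 0% = vehicle DMSO and 100% = high DMSO killing control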
[16] = measured here: combination with BGB IC40, at 0.05 µM
[17] = measured here: with BGB IC20 combination, at 0.5 µM
[18] = measured here: with cisplatin IC20 combination, at 0.5 µM
[19] = measured here: combination with cisplatin, at 0.5 µM
[20] = measured here: combination with cisplatin, at 5 µM

Nc1nc(F)nc2c1ncn2C1OC(COP(=O)(O)O)C(O)C1O (stereo not drawn)
inhibition ([1]; at 0.5 µM, stronger effect = higher value): -6.1% (inactive) and -16% (inactive) | inhibition ([1]; measured here: combination with BGB IC20, at 0.005 µM): -22.8% and 0.183% | inhibition ([1]; measured here: combination with BGB IC40, at 0.005 µM): -34.6% and 88.8% | inhibition [1, 16]: -38.1% and -2.46% | inhibition ([1]; measured here: combination with cisplatin, at 0.5 µM, stronger effect = higher value): -18.5% and -25% | inhibition ([1]; measured here: combination with cisplatin, at 5 µM, stronger effect = higher value): -36% and -9.03% | inhibition ([2]; BGB combo, at 5 µM): 8.47% and 22.7% | inhibition ([2]; at 0.5 µM): -18.9% (inactive) and 5.11% (inactive) | inhibition ([2]; cisplatin combo, at 5 µM): 34% and 24.2% | inhibition [2, 17]: -23% and -1.08% | inhibition [2, 18]: -13.9% and 12.9% | inhibition ([2]; single agent, at 5 µM): 32.2% and 15.4% | inhibition ([3]; BGB IC20 combo, at 0.005 µM): -19.2% and -1.57% | inhibition ([3]; BGB IC40 combo, at 0.005 µM): -13.6% and -18.3% | inhibition ([3]; BGB IC40 combo, at 0.05 µM): -31.2% and -1.01% | inhibition ([3]; at 0.5 µM): -29.2% (inactive) and -28.4% (inactive) | inhibition ([3]; cisplatin combo, at 0.05 µM): -35.9% and -6.12% | inhibition ([3]; cisplatin combo, at 0.5 µM): -20.9% and -39.7% | inhibition ([3]; cisplatin combo, at 5 µM): -37.1% and 11.4% | inhibition ([3]; measured here: 5 uM single agent, at 5 µM): 0.546% and -0.896% | inhibition ([4]; at 0.5 µM): -6.95% (inactive) and -19.6% (inactive) | inhibition [4, 16]: -26.6% and -4.09% | inhibition [4, 19]: -0.649% and -47.1% | inhibition [4, 20]: -27.4% and 0.798% | inhibition ([5]; at 0.5 µM): -3.37% (inactive) and -4.43% (inactive) | inhibition ([5]; measured here: with BGB IC20, at 0.5 µM): -4.86% and 13.2% | inhibition ([5]; measured here: with BGB IC20, at 5 µM): 45.3% and 42.7% | inhibition ([5]; measured here: with cisplatin IC20, at 0.5 µM): -6.04% and -18.8% | inhibition ([5]; measured here: with cisplatin IC20, at 5 µM): 12.2% and 45.7% | inhibition ([5]; single agent, at 5 µM): 36% and 50.6% | inhibition ([6]; at 0.5 µM): 89.7% (active) and 91.2% (active) | inhibition ([6]; measured here: combination with BGB at IC20, at 0.5 µM): 89.6% and 91.3% | inhibition ([6]; measured here: combination with cisplatin at IC20, at 0.5 µM): 88.8% and 92.6% | inhibition ([7]; at 0.5 µM): -9.66% (inactive) and -9.92% (inactive) | inhibition ([7]; measured here: combo with BGB at IC20, at 0.5 µM): -18.1% and -5.96% | inhibition ([7]; measured here: combo with cisplatin at IC20, at 0.5 µM): -7.22% and -17% | inhibition ([8]; at 0.5 µM): 0.55% (inactive) and 0.43% (inactive) | inhibition ([8]; measured here: inhibition with BGB combination, at 0.05 µM): -14.7% and -18.8% | inhibition ([8]; measured here: inhibition with cisplatin combination, at 0.05 µM): 7.04% and -2.8% | inhibition ([9]; at 0.5 µM): -15.7% (inactive) and -21.8% (inactive) | inhibition [9, 19]: -20.2% and -35.8% | inhibition [9, 20]: -11.6% and -19.4% | inhibition ([10]; at 0.5 µM): -9.15% (inactive) and -15.9% (inactive) | inhibition ([10]; measured here: BGB combination, at 0.5 µM): -8.11% and -21.9% | inhibition ([10]; measured here: BGB combination, at 5 µM): -2.69% and -3.01% | inhibition ([10]; measured here: cisplatin combination, at 0.5 µM): -21.1% and -19.1% | inhibition ([10]; measured here: cisplatin combination, at 5 µM): -5.75% and -5.25% | inhibition ([11]; BGB combination, concentration series, at 5 µM): 11.6% and 15.8% | inhibition ([11]; at 0.5 µM): -0.02% (inactive) and -0.87% (inactive) | inhibition ([11]; cisplatin combination, concentration series, at 5 µM): 11.9% and 23.4% | inhibition ([12]; at 0.5 µM): 1.35% (inactive) and 3.3% (inactive) | inhibition ([12]; measured here: combo with BGB IC20, at 0.5 µM): -1.03% and 7.99% | inhibition ([12]; measured here: combo with cisplatin IC20, at 0.5 µM): -5.99% and 1.9% | inhibition ([13]; at 0.5 µM): -11.5% (inactive) and -3.83% (inactive) | inhibition ([13]; cisplatin combination, at 0.5 µM): -36% and -5.18% | inhibition ([13]; cisplatin combination, at 5 µM): 4.67% and -96.3% | inhibition ([13]; measured here: BGB IC40 combination 0.05 uM, at 0.05 µM): -40.8% and -7.89% | inhibition ([13]; single agent, at 5 µM): -1.22% and 8.96% | inhibition ([14]; at 0.5 µM): -12.8% (inactive) and -10.2% (inactive) | inhibition ([14]; cisplatin combo, at 5 µM): 18.6% and -15.8% | inhibition ([14]; measured here: BGB IC40 combination, at 0.05 µM): -56.2% and -25.6% | inhibition [14, 19]: 24.5% and -1.4% | inhibition ([14]; single agent, at 5 µM): -15.5% and 3.22% | inhibition ([15]; at 0.5 µM): -20.4% (inactive) and 8.11% (inactive) | inhibition [15, 17]: -8.22% and 10.3% | inhibition [15, 18]: -28.6% and 5.54% | inhibition ([15]; single agent, at 0.05 µM): 18.9% and -12.8% | inhibition ([15]; single agent, at 5 µM): -12.4% and -14.9%
